One test has as its target Albumin (Bos taurus) (UniProt P02769). The test can be described thus: compounds binding labelled BSA control protein – biochemical, small-molecule microarray, Alexa647 label, 635/667 nm fluorescence, artefact control for SMM control protein annotation, profiling panel (AID 1118).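 Note: score merges 667 nm emission intensity and signal-to-noise per printed compound spot.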 To be noted: BSA-A647 binding, fluorescence 635 nm, higher = more signal.
Test [1] in a line: probe aXIP binding to arrayed compounds – biochemical, NeuroSMM set, 635/667 nm fluorescence, primary screen (AID 1119).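 Note: probe is the protein aXip251-270 applied at 1 µg/mL to compound-printed slides; binding of probe to printed compounds measured as 667 nm fluorescence plus signal to noise.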 The following applies: small-molecule microarray, higher = more signal, called active from +8 up or from −8 down.
Test [2] is described as follows: probe aNOTCH3 binding on compound microarray – biochemical, small-molecule microarray, 635/667 nm fluorescence, primary screen (AID 1120).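 Note: probe is a biotin-tagged antibody raised against NOTCH3 rather than NOTCH3 protein; score merges spot fluorescence near 667 nm with spot signal to noise.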 The following applies: higher = more signal.
Test [3] is described as follows: probe aNOTCH2 binding on compound microarray – biochemical, small-molecule microarray, 635/667 nm fluorescence, primary screen (AID 1121).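 Note: score merges feature fluorescence read at 667 nm with its signal to noise.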 To be noted: higher = more signal.
Test [4] concerns the target Carbonic anhydrase 2 (Homo sapiens) (UniProt P00918). In words: compounds binding carbonic anhydrase 2 – biochemical, small-molecule microarray, Alexa647-labelled CAII, profiling panel (AID 1122). To be noted: CAII-A647 binding fluorescence, higher = more signal.
A short description of test [5]: COS7 lysate on small-molecule microarray, probe aHis, 635 nm (AID 1123).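 Note: z-score combines 667nm fluorescence intensity with signal-to-noise per printed compound spot.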 To be noted: COS7 cell lysate, fluorescence, higher = more signal.
Test [6] can be described thus: probe aLAP1 signal on lysate-treated microarray – cell lysate, small-molecule microarray, COS7 lysate, primary screen (AID 1124).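 Note: lysate comes from COS7 cells expressing LAP1 and is applied at 0.3 µg/mL; score merges spot fluorescence near 667 nm with signal-to-noise over triplicate slides.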 The following applies: probe aLAP1, fluorescence, higher = more signal.
A further test relates to Sam68 (KHDRBS1). In words: compounds binding KHDRBS1 protein – biochemical, small-molecule microarray, 635 nm fluorescence, primary screen (AID 1125).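 Note: score merges 667 nm channel intensity with signal to noise over triplicate slides.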 The following applies: higher = more signal.
In test [7] the test system is Chordin-like protein 2 (CHRDL2). In words: compounds binding chordin-like 2 – biochemical, small-molecule microarray, 635 nm fluorescence, primary screen (AID 1126).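 Note: printed compound slides probed with Chrdl2 protein at 4 µg/mL for 1 h at 4 C; score merges 667 nm emission intensity with signal to noise over three replicate slides.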 The following applies: fluorescence 635 nm, higher = more signal.
The target in test [8] is Concanavalin-A (Canavalia ensiformis) (UniProt P02866). In words: compounds binding concanavalin A lectin – biochemical, small-molecule microarray, Alexa647 label, 635 nm, artefact control for SMM control protein annotation, primary screen (AID 1127).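 Note: z combines 667 nm emission intensity with signal-to-noise across three replicate slides.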 The following applies: ConA-A647 binding fluorescence, higher = more signal.
Test [9] in a line: compounds binding Alexa647 anti-His antibody – biochemical, small-molecule microarray, 635 nm fluorescence, artefact control for SMM control protein annotation, primary screen (AID 1128).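 Note: score merges feature fluorescence with signal-to-noise for each printed compound spot.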 The following applies: higher = more signal.
Test [10] has as its system Human papillomavirus type 1a E7 protein (residues 1-88). In words: HPV1a E7 small-molecule binders, primary screen, biochemical, small-molecule microarray, residues 1-88, 635 nm (AID 1129). The following applies: small-molecule microarray binding, fluorescence 635 nm; higher = more signal.
Test [11] deals with Focal adhesion kinase 1 (Homo sapiens) (UniProt Q05397). In words: PTK2 protein binding on printed compound slides – biochemical, small-molecule microarray, 635/667 nm fluorescence, BSA, DTT, primary screen (AID 1130).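 Note: composite of spot emission at 667 nm and signal to noise over triplicate slides.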 The following applies: 635 nm fluorescence, higher = more signal.
In test [12] the test system is Fibrinogen (Alexa647-labelled). In words: Alexa647-fibrinogen binding to printed small molecules – biochemical, small-molecule microarray, 635/667 nm fluorescence, artefact control for SMM control-protein annotation, profiling panel (AID 1131).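 Note: z-score merges 667 nm fluorescence with per-spot signal-to-noise over triplicate slides.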 To be noted: fibrinogen-A647 binding fluorescence, higher = more signal.
Test [13] deals with Follistatin (Homo sapiens) (UniProt P19883). The test can be described thus: FST protein binding to printed compounds – biochemical, small-molecule microarray, 635/667 nm fluorescence, primary screen (AID 1132). The following applies: 635 nm fluorescence, higher = more signal.
For test [14], the target named is Fibroblast growth factor 2 (Homo sapiens) (UniProt P09038). The test can be described thus: basic fibroblast growth factor binding to printed compounds – biochemical, small-molecule microarray, 635/667 nm fluorescence, primary screen (AID 1133). The following applies: FGF2, fluorescence 635/667, higher = more signal.
The nature of test [15]: JC-1 mitochondrial potential readout, lung cancer cells – cell-based, A549, JC-1 fluorescence, basal, 24 h, 100 nL, profiling panel (AID 1138).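 Note: A549 lung adenocarcinoma cells under basal conditions with no added stimulus; test concentration not given here.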 To be noted: higher = more signal.
For a further test, the system named is Lefty1. In words: Lefty1 protein binding to printed compounds – biochemical, small-molecule microarray, 635/667 nm fluorescence, primary screen (AID 1139). The following applies: fluorescence 635/667, higher = more signal.
In test [16] the test system is wheat germ agglutinin (Triticum aestivum), Alexa647-labelled. The test can be described thus: Alexa647-WGA lectin binding to printed small molecules – biochemical, small-molecule microarray, 635/667 nm fluorescence, artefact control for SMM control-protein annotation, profiling panel (AID 1140).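 Note: score merges 667 nm feature emission with signal to noise over triplicate slides.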 The following applies: WGA-A647 binding, 635 nm fluorescence, higher = more signal.

Test [17] has as its target Luciferin 4-monooxygenase (Photinus pyralis) (UniProt P08659). In words: inhibition of purified Photinus pyralis luciferase – biochemical, luminescence, purified enzyme, 2006 set, primary screen (AID 1141).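 Note: cell-free assay with purified firefly luciferase at 100 ng per well in PBS; test concentration not given here.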 The following applies: purified firefly luciferase, SteadyGlo luminescence, 30 min; higher = more signal, called active from +8 up or from −8 down.

Structures are written as SMILES. The source made the active and inactive calls.

Sequence of Luciferin 4-monooxygenase (Photinus pyralis) (P08659 whole entry, looked up): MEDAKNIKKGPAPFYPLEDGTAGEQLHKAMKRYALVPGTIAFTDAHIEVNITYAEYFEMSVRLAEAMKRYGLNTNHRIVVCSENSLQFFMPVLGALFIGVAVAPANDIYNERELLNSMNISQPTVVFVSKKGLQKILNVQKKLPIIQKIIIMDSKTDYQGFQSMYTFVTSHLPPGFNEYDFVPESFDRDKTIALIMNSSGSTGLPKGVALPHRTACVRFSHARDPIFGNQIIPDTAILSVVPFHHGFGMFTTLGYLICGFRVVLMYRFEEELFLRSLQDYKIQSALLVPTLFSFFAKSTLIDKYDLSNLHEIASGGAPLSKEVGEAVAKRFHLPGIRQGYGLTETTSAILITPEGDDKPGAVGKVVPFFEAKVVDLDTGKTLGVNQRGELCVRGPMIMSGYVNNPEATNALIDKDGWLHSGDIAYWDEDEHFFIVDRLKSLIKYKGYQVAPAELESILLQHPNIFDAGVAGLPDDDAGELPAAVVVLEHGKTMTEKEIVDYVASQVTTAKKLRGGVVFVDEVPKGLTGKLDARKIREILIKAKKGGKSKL
Sequence of Focal adhesion kinase 1 (Homo sapiens) (Q05397 whole entry, looked up): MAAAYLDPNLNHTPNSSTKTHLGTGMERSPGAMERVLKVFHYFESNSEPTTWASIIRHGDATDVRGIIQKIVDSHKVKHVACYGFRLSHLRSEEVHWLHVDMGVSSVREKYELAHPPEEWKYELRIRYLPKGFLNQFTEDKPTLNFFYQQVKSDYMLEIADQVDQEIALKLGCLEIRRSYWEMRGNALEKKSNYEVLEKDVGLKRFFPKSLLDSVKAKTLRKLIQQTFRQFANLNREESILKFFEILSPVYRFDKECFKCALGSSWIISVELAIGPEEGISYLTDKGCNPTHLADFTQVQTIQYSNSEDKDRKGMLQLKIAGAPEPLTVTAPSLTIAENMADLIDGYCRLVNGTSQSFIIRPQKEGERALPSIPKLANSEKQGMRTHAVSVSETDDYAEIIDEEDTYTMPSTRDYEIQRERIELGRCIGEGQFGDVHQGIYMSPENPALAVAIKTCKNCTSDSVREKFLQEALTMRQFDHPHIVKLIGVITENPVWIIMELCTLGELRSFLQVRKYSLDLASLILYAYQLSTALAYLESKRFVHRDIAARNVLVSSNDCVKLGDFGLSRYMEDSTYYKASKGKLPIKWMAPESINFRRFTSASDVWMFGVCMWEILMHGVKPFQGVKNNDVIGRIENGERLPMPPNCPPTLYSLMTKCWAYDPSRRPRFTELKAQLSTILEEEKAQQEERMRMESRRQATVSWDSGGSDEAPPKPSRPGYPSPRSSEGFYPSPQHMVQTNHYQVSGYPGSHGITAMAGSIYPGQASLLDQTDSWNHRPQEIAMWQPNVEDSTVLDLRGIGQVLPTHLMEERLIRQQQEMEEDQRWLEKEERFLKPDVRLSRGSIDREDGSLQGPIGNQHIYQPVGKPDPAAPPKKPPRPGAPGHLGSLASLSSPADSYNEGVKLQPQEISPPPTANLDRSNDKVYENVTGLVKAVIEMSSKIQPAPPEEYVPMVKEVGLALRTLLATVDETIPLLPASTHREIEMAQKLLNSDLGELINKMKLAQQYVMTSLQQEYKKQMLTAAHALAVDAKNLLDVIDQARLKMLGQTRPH
Sequence of Albumin (Bos taurus) (P02769 whole entry, looked up): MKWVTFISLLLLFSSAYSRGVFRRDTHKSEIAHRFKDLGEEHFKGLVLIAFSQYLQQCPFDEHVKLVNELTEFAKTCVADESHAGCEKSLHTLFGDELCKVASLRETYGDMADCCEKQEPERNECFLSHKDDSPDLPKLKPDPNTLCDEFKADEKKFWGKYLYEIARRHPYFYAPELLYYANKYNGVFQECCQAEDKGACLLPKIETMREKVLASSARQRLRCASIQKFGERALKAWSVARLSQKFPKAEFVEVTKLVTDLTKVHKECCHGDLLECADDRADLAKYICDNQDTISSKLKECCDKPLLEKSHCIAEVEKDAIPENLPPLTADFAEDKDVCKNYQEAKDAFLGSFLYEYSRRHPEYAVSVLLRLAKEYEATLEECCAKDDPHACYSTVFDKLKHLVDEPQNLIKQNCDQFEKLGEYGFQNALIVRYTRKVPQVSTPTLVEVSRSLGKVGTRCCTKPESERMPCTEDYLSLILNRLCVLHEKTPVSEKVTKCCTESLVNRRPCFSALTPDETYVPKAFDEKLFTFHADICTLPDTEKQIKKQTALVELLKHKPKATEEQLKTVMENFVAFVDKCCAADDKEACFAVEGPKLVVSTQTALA
Sequence of Follistatin (Homo sapiens) (P19883 whole entry, looked up): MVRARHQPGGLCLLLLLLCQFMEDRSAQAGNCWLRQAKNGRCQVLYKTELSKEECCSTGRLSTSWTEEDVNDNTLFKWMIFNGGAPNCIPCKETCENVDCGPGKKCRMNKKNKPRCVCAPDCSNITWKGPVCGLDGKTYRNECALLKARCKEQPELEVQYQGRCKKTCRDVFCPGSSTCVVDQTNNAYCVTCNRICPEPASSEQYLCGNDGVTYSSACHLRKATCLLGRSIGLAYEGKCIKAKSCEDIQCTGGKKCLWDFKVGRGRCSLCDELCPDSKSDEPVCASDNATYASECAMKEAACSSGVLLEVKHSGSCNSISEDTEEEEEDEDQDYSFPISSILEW
Sequence of Fibroblast growth factor 2 (Homo sapiens) (P09038 whole entry, looked up): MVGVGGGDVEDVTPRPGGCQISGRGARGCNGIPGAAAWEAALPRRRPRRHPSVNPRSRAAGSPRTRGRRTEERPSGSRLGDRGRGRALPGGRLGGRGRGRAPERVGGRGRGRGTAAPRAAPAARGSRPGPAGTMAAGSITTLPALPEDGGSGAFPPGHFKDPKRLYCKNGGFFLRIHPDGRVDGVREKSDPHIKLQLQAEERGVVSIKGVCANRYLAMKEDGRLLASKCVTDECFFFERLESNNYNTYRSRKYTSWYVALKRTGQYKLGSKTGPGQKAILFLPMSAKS
Sequence of Concanavalin-A (Canavalia ensiformis) (P02866 whole entry, looked up): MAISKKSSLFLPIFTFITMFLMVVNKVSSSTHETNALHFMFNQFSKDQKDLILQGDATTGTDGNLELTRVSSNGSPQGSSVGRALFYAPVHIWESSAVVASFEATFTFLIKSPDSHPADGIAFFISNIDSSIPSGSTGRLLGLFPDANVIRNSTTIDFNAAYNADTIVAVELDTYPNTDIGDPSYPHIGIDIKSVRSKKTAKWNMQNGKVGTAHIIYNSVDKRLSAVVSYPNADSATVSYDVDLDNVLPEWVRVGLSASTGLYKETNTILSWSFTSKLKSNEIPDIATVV

For the molecule `COC(=O)[C@H](CCSC)NC(=O)CC=C[C@@H](C)CO`, the composite z-score with Albumin (Bos taurus) is -0.245; in [2], -0.0651; in test [3] it was -0.143; in test [4], 0.0952; in test [5], 1.42; in [6] it was -0.226. Further, the composite z-score with Sam68 (KHDRBS1) was determined as 1.29; in test [7], 1.5; in [8] it was 0.483; in test [9], 0.293; in test [10], 0.127; in [11], 0.0533. For the same molecule, the composite z-score was -0.922 in test [12]; 1.1 in test [13]; 1.73 in test [14]; 1.6 in the test on Lefty1; -0.701 in [16]. Besides, the composite Z-score in test [1] was -0.131 (inactive). Besides, the z-score was -1.08 in test [15] and -0.08 (inactive) in test [17].
In the case of `CC(=O)OC[C@H]1O[C@H](CC=NOCC[C@@H]2C=C[C@H](OC(C)=O)[C@@H](COC(C)=O)O2)C=C[C@@H]1OC(C)=O`, the composite z-score in the test with Albumin (Bos taurus) was -0.076; in test [2], 0.127; in test [3] it was -0.165; in test [4], -0.146; in [5], -0.489; in [6] it was -0.099. In addition, the composite z-score with Sam68 (KHDRBS1) is 1.29; in [7], 0.973; in [8] it was 0.304; in test [9] it was 1.77; in test [10], 0.642; in [11] it was -0.216. For the same molecule, the composite z-score in test [12] is -0.305; in test [13], 0.447; in test [14], 1.02; in the test with Lefty1, 1.29; in test [16], -0.111. The composite Z-score in test [1] is -0.69 (inactive). The z-score was -0.6 in [15] and 0.966 (inactive) in test [17].
Turning to `CO[C@@H]1C=CCC(=O)N[C@@H](C)C(=O)OC[C@@H](NS(=O)(=O)c2ccc(C)cc2)[C@H](C)C=CCC(=O)OC[C@H]1C`, the composite z-score was -1.19 in the test with Albumin (Bos taurus); -0.0898 in [2]; -0.242 in [3]; -0.662 in test [4]; -0.971 in test [5]; -0.0366 in test [6]. For the same molecule, the composite z-score in the test with Sam68 (KHDRBS1) was -0.583; in test [7] it was 1.07; in test [8], -0.479; in test [9], -0.605; in [10], -0.56; in test [11] it was -0.0987. Besides, the composite z-score in test [12] is -0.14; in test [13], 0.833; in test [14], 0.638; in the test on Lefty1, 0.841; in test [16], 0.326. For the same molecule, the composite Z-score in test [1] was 0.51 (inactive). In addition, the z-score is -0.198 in test [15] and -0.567 (inactive) in test [17].
For the molecule `CC(C)(C)N1C(=O)[C@H]2[C@H]3[C@H](O)[C@H](O)CC(=NOC[C@@H](O)COCc4ccco4)[C@H]3CC[C@H]2C1=O`, the composite z-score with Albumin (Bos taurus) is 0.383; in test [2], -0.128; in [3], -0.117; in test [4] it was 0.282; in [5], 0.327; in [6], 0.72. Further, the composite z-score with Sam68 (KHDRBS1) is 0.396; in test [7] it was 0.479; in test [8], 0.315; in test [9] it was 0.606; in test [10], 0.237; in test [11] it was -0.136. In addition, the composite z-score is 0.0824 in test [12]; -0.22 in test [13]; 0.249 in test [14]; -0.0429 in the test on Lefty1; 0.495 in test [16]. The composite Z-score in [1] is -0.0443 (inactive). Further, the z-score in test [15] is 0.0624; in test [17] it was -0.011 (inactive).
For `CCO[C@H](c1cc(OC)cc([N+](=O)[O-])c1OC)[C@H](C)[C@@H](OC)[C@H](C)C=CCC(=O)OC`, the composite z-score in the test with Albumin (Bos taurus) is 0.825; in test [2] it was -0.0947; in test [3], -0.0907; in test [4], 0.725; in test [5], 0.0657; in test [6], -0.0242. The composite z-score is 0.724 with Sam68 (KHDRBS1); -0.0602 in test [7]; 0.666 in test [8]; -0.406 in test [9]; 0.257 in test [10]; 0.115 in test [11]. In addition, the composite z-score was 0.949 in [12]; 0.0822 in test [13]; 0.183 in [14]; -0.125 with Lefty1; 0.298 in test [16]. Further, in test [1], the composite Z-score was 0.179 (inactive). The z-score in test [15] was 0.163; in [17], 0.114 (inactive).
As to `C[C@@H]1C=CCC(=O)OC[C@H](C)C(=O)N[C@@H](Cc2ccccc2)C(=O)OC1`, the composite z-score was -0.568 with Albumin (Bos taurus); -0.133 in test [2]; -0.0995 in test [3]; -0.187 in [4]; -0.355 in test [5]; 0.552 in [6]. In addition, the composite z-score in the test with Sam68 (KHDRBS1) was -0.124; in [7] it was 0.981; in test [8], 0.12; in test [9], -0.044; in [10], -0.203; in [11], -0.0171. The composite z-score in [12] is 0.0608; in [13], 0.927; in test [14] it was 0.589; with Lefty1, 0.432; in [16], 0.0031. For the same molecule, the composite Z-score in test [1] is 0.398 (inactive). Further, the values for the z-score in test [15] and in test [17] were -0.00638 and -0.0028 (inactive), respectively.

Source of the values: PubChem BioAssay.
